Bioassay records as filed in PubChem.
Hits are enriched below; roughly 9.9% of the tested compounds scored in any of these assays.
SW480 rereplic: A quantitative high throughput screen for small molecules that induce DNA re-replication in SW480 colon adenocarcinoma cells; 340,000 tested, 1.8% active; SW480 DNA re-replication, Hoechst DNA content imaging, 48 h; Potency, µM (doses to about 46.1 µM), hits mostly activators; AID 624297, 2012; note: nearly all actives have a fitted effect of over 55% in size
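Treated cells incubate 48 hr (37 C, 5% CO2), are stained 40 min with Hoechst, and nuclear fluorescence is enumerated; a rise in nuclei with high DNA signal marks re-replication.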
KB-V1 cytotox: qHTS assay for MDR1-selective chemotherapeutics: Primary screen using the drug-selected MDR subline cells KB-V1; 400,000 tested, 3.4% active; Potency, µM (series often up to 46.1 µM), hits mostly cytotoxic; KB-V1 MDR cells viability, CellTiter-Glo, 72 h; note: nearly all actives have a fitted effect of over 60% in size
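KB-V1 MDR subline cells in DMEM (phenol-red free, 10% FBS) exposed to compounds in qHTS concentration series for 72 h at 37 degrees C. Viability read by CellTiter-Glo luminescence; concentration-effect curves fitted after normalization and correction.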
IL1B secr inh: qHTS for Inhibitors of Inflammasome Signaling: IL-1-beta AlphaLISA Primary Screen. 360,000 tested, 4.7% active. AID 743279, 2014. THP-1 LPS/ATP IL-1B secretion, AlphaLISA, 16 h; active compounds read low. activity change, % at 57.5 µM; in the data active = activity change below about -50%; inconclusive = mostly about -30% to -49%
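Secreted IL-1B measured by AlphaLISA bead assay after 16 h compound exposure of THP-1 cells; compounds (final up to 57.5 uM) added 1 h before LPS (250 ng/mL) and ATP (1.25 mM) stimulation; lower signal means less secretion.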
KB-3-1 cytotox: qHTS assay for MDR1-selective chemotherapeutics: Primary screen using the parental adenocarcinoma cell KB-3-1; KB-3-1 viability, CellTiter-Glo ATP luminescence, 72 h; Potency, µM (doses to about 46.1 µM), actives largely listed as cytotoxic; 400,000 tested, 1.4% active; AID 1347075, 2019; note: nearly all actives have a fitted effect of over 60% in size
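Here the drug-naive KB-3-1 line serves as comparator for MDR sub-line selectivity; cells received compound titrations, 72 h at 37 °C, then CellTiter-Glo readout.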
MCF10A rereplic: A quantitative high throughput screen for small molecules that induce DNA re-replication in MCF 10a normal breast cells. MCF 10A DNA re-replication, Hoechst nuclear intensity, 48 h. Potency, µM (top dose mostly 46.1 µM), actives largely listed as activators. 350,000 tested, 2.9% active; note: nearly all actives have a fitted effect of over 50% in size
Numbers stand for hits; n = inactive; u = inconclusive; x = no result shown. Unless noted, calls come from the whole dose curve; as a rule, active = well fitted curve in the direction sought with a large enough effect; inconclusive = small, poorly fitted or top-dose-only effect, or another doubt; inactive = no such curve, though single readings can be large; an effect the other way counts as inactive or inconclusive.

SMILES | SW480 rereplic | KB-V1 cytotox | IL1B secr inh | KB-3-1 cytotox | MCF10A rereplic
CC(C)(C)OC(=O)N[C@H](/C=C/c1ccccc1)C(=O)OC(C)(C)C | n | n | n | n | n
Cc1cccc(NC(=O)CSC2=Nc3ccccc3C3=NC(CCC(=O)NCc4ccco4)C(=O)N23)c1 (stereo not given) | x | u | x | n | x
Cc1cc(/C=C2\SC(=Nc3ccccc3)NC2=O)c(C)n1-c1ccc(S(N)(=O)=O)cc1 | 7.31µM | u | n | 4.11µM | n
CCc1ccc(C2=CC(c3cc(Br)ccc3F)n3ncnc3N2)cc1 (stereo not given) | u | 9.2µM | u | 8.2µM | n
COc1ccc(-n2nc(C(=O)NCC(=O)NCc3ccco3)c3ccccc3c2=O)cc1Cl | n | 5.8µM | n | n | u
CCCCNc1nc(-c2ccccc2)c(C(=O)OCC)cc1C#N | u | 18µM | n | u | u
COCCNC(=O)CCSCc1ccccc1F | u | n | n | n | 4.1µM
Cc1cc(C(=O)CN2C(=O)c3ccccc3C2=O)c(C)n1C1CC1 | n | n | n | n | n
CC(=O)Nc1ccc(Nc2ncnc3c2cnn3-c2cccc(C)c2)cc1 | n | 16.4µM | n | n | n
CC(=O)N1CCOc2ccc(S(=O)(=O)NC(C)c3ccccc3)cc21 (stereo not given) | n | n | n | n | n
COc1ccc(N2CCN(c3cc(C(=O)NC4CCCCC4)ncn3)CC2)cc1OC | x | 14.6µM | n | n | x
Cc1cc(C)n2nc(C(=O)OCC(=O)N3C(C)CCCC3C)nc2n1 (stereo not given) | n | n | n | n | n
O=C(Nc1ccc2nc3n(c(=O)c2c1)CCCCC3)c1c(F)ccc([N+](=O)[O-])c1F | 1.3µM | 16.4µM | -101.8 | 2.31µM | u
O=C(NCc1ccccc1)c1c[nH]c2ccccc2c1=O | n | n | n | n | n
CSc1nc(N2CCOCC2)c2ccccc2n1 | n | n | n | n | n
CCCN1C(=O)C(=O)N(CC(=O)c2cc(C)n(C3CC3)c2C)C1=O | n | 20.6µM | n | u | n
CCCc1cc(-c2ccc3c(c2)COc2c4ccccc4nn2-3)on1 | n | n | n | n | 16µM
C=CCOc1ccc(Br)cc1CNC(C)(C)CO | n | n | n | n | n
Cc1ccc(C2(C(=O)N3CCC(n4nc(-c5ccccc5)oc4=O)CC3)CC2)cc1 | n | n | n | n | 20.6µM
NC(=NCCc1c[nH]c2ccccc12)NC(=O)c1ccc(F)cc1 | n | n | -63 | n | n
CCN(CC(=O)Nc1c(F)cccc1F)C(=O)c1ccc(S(=O)(=O)N2CCCC2)cc1 | n | n | n | n | n
CC(C)N(C(=O)CN(C#N)c1nc(N(C)C)nc(N(C)C)n1)c1ccccc1 | n | 6.5µM | n | n | n
O=C1S/C(=C\c2ccc(O)c([N+](=O)[O-])c2)C(=O)N1Cc1cccc([N+](=O)[O-])c1 | n | u | n | n | u
CC(C)N(c1ccccc1)c1ccc(NC(=O)C2CCCO2)cc1 (stereo not given) | n | 21µM | n | n | n
O=C(NN=Cc1cc(Cl)ccc1[N+](=O)[O-])c1ccco1 | n | 14.6µM | n | n | n
SMILES | SW480 rereplic | KB-V1 cytotox | IL1B secr inh | KB-3-1 cytotox | MCF10A rereplic
CCS(=O)(=O)N1Cc2ccccc2CC1C(=O)N(C)Cc1ccc(OC)c(F)c1 (stereo not given) | n | u | n | n | n
CC1C(c2ccccc2)N(C)C(c2ccccc2)C(C)C1(O)C#Cc1ccccc1 (stereo not given) | n | u | -65 | u | 23µM
O=C(NCCN1CCOCC1)c1cc2c(=O)n3ccccc3nc2n1Cc1ccccc1 | 21µM | n | n | n | 16µM
CCn1c(SCC(=O)N2CCN(c3ccc(F)cc3)CC2)nc2ccccc2c1=O | n | u | n | n | n
CCn1cc([N+](=O)[O-])c(C(=O)N2N=C(c3ccc(Cl)c(Cl)c3)CC2c2ccccc2O)n1 (stereo not given) | u | u | -85 | u | u
CCOC(=O)C1=C(CSc2nc(-c3ccccc3)ccc2C#N)OC(N)=C(C#N)C1c1ccc(OC)cc1 (stereo not given) | u | n | n | n | 16µM
CCn1c(SCC(=O)Nc2ccc(N3CCOCC3)cc2)nnc1-c1ccco1 | n | n | n | n | n
COc1ccc(-c2onc3ccc(Br)cc23)cc1 | n | n | n | n | n
Nc1c(C(=O)NCc2ccc(Cl)cc2)sc2nc3c(c(C(F)(F)F)c12)CCC3 | u | 14.6µM | u | n | n
O=C(CSc1nncs1)N1c2ccccc2Sc2ccccc21 | 21µM | u | n | n | 8.2µM
CCCCC(CC)CNC(=O)C(Cc1ccccc1)NS(=O)(=O)c1ccc2c(c1)CCC(=O)N2 (stereo not given) | u | n | n | n | n
CC(C)c1ccc(C2N=C(N)Nc3nc4ccccc4n32)cc1 (stereo not given) | x | n | x | u | x
Cc1ccc(OCC(=O)N2N=C(c3ccc(Cl)cc3)CC2c2ccco2)c([N+](=O)[O-])n1 (stereo not given) | n | n | -54 | n | n
CCN(CC(=O)NC(C)(C)C)C(=O)c1ccc2c(c1)S(=O)(=O)c1ccccc1C2=O | n | n | n | n | n
COc1cc(CN2CCCC(C(=O)Nc3cccc(-n4cccn4)c3)C2)ccc1F (stereo not given) | n | n | -66 | n | n
COc1cccc(NC(=O)CSc2nnc(-c3ccoc3C)n2C)c1 | n | n | n | n | n
Cc1ccc(OCCCC(=O)N(C)CC(=O)Nc2c(C)cccc2C)cc1 | x | n | n | n | x
N#CC1(NC(=O)CSc2nnc3n2CCCCC3)CCCCC1 | n | n | n | n | n
C/C(Cl)=C\Cn1c(N2CCCC2)nc2c1c(=O)n(C)c(=O)n2C | n | n | n | n | n
CN(C)CCCNc1nc2cc(-c3ccsc3)sc2c(=O)n1C | x | n | u | u | x
COCCCNC(=O)c1ccc(Cn2c(=O)c3ccccc3n(Cc3ccccc3C#N)c2=O)cc1 | n | n | n | u | 23.1µM
NNC(=O)c1[nH]c2ccc(Cl)cc2c1-c1ccccc1 | u | u | n | u | 9.2µM
COC(=O)C1=CN(c2cc(C)cc(C)c2)C=C(C(=O)OC)C1c1ccc(OC)c(O)c1 | u | u | n | u | n
CCc1nc2ccc(C(=O)Nc3ccc(NC(C)=O)cc3)cn2c1N(C)C(=O)Cc1ccccc1 | x | n | n | n | x
CCCC[n+]1c2ccccc2cc2ccccc21 | u | n | -101.4 | 16.4µM | n
O=C(Nc1ccccc1Br)C1CC(=O)N(c2ccc3c4c(cccc24)CC3)C1 (stereo not given) | u | u | u | 4.6µM | 21µM
O=C(c1ccc(Cl)cc1)C(CN1CCCCC1)c1ccccc1 (stereo not given) | u | 20.6µM | -103.3 | 23.1µM | u
